The values below come from PubChem BioAssay (Tox21).

“And” between values parts separate entries of the source, which are not always exact repeats. Identical values can stand only once. Records with an inconclusive call do not appear. A structure can be active in one record and inactive in another. The source made the active and inactive calls. Unless noted, calls follow the shape of the dose curve; as a rule, active = well fitted curve in the direction sought with a large enough effect in the repeat runs; inconclusive = weak or mixed curves; inactive = no such curve, though single readings can be large; an effect the other way counts as inactive or inconclusive.

Assay [1] is described as follows: qHTS assay to test for compound auto fluorescence at 535 nm (green) in HEK293 cells (AID 720680). Background: In qHTS, concentration-response curves come from the screen itself.
The nature of assay [2]: qHTS assay to test for compound auto fluorescence at 460 nm (blue) in HEK293 cell free culture (AID 720681). A digest of the protocol:
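Blue fluorescence (Ex 405/Em 460 nm, triamterene-equivalent) was read immediately after pin transfer of compound or DMSO into medium (DMEM, 10% FBS) without cells.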

Assay [3] can be described thus: qHTS assay to test for compound auto fluorescence at 535 nm (green) in HEK293 cell free culture (AID 720682). Put shortly: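 No cells present: wells hold DMEM supplemented with 10% FBS, into which compound or vehicle is pinned. Green emission is then recorded (485 nm excitation, 535 nm emission) and scaled to fluorescein.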
Assay [4] is described as follows: qHTS assay to test for compound auto fluorescence at 590 nm (red) in HEK293 cell free culture (AID 720683). A digest of the protocol:
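Red-channel autofluorescence of compounds in culture medium (DMEM, 10% FBS), no cells, measured at 540/590 nm. Rose Bengal sodium is the reference fluorophore for equivalence.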

A short description of assay [5]: qHTS assay to test for compound auto fluorescence at 590 nm (red) in HepG2 cell free culture (AID 720684). Put shortly: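 No cells present: MEM + 10% FBS only. Compound pinned in, red label read (540/590 nm). Activity = fluorescence equivalent to Rose Bengal sodium.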
Assay [6] in a line: qHTS assay to test for compound auto fluorescence at 460 nm (blue) in HepG2 cell free culture (AID 720685). Put shortly: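 Cell-free plates of MEM plus 10% FBS received 23 nL compound or DMSO vehicle; blue-channel (405/460 nm) intensity scored against triamterene as reference fluorophore.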
A short description of assay [7]: qHTS assay to test for compound auto fluorescence at 535 nm (green) in HepG2 cell free culture (AID 720686).
The nature of assay [8]: qHTS assay to test for compound auto fluorescence at 460 nm (blue) in HepG2 cells (AID 720687). A digest of the protocol:
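Blue-channel autofluorescence (Ex/Em 405/460 nm, triamterene-equivalent) was measured after 1 hr compound exposure at 37 C, 5% CO2. Cells were HepG2, plated overnight at 37 C in MEM plus 10% FBS.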

The nature of assay [9]: qHTS assay to identify small molecule antagonists of the glucocorticoid receptor (GR) signaling pathway - cell viability counter screen (AID 720693). Also: nearly all actives have a fitted effect of over 55% in size.
Assay [10] can be described thus: qHTS assay for identifying genotoxic compounds that show differential cytotoxicity against isogenic chicken DT40 cell lines with known DNA damage response pathways - wild type cell line (AID 743012). Also: nearly all actives have a fitted effect of over 60% in size. Put shortly:
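Viability by ATP luminescence (CellTiter-Glo, 30 min RT) after 40 h compound treatment at 37 C/5% CO2, using 300 parental DNA repair-proficient DT40 cells per well.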

Assay [11] is described as follows: qHTS assay for identifying genotoxic compounds that show differential cytotoxicity against isogenic chicken DT40 cell lines with known DNA damage response pathways - Rev3 mutant cell line (AID 743014). Also: nearly all actives have a fitted effect of over 55% in size. Also: potency is read from the fitted curve at half-maximal effect.
A short description of assay [12]: qHTS assay for identifying genotoxic compounds that show differential cytotoxicity against isogenic chicken DT40 cell lines with known DNA damage response pathways - Rad54/Ku70 mutant cell line (AID 743015). Also: nearly all actives have a fitted effect of over 60% in size. Also: potency is read from the fitted curve at half-maximal effect.
Assay [13] can be described thus: qHTS assay to identify small molecule antagonists of the androgen receptor (AR) signaling pathway - cell viability counter screen (AID 743033; also: nearly all actives have a fitted effect of over 45% in size).
The nature of assay [14]: qHTS assay to identify small molecule antagonists of the androgen receptor (AR) signaling pathway using the MDA cell line - cell viability counter screen (AID 743041; also: nearly all actives have a fitted effect of over 45% in size; also: potency is read from the fitted curve at half-maximal effect). A digest of the protocol: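 Using the breast carcinoma line MDA-kb2 AR-luc, test chemicals were co-incubated with R1881 for 16 h; CellTiter-Fluor reagent, added at 15.5 h, provided a fluorescence measure of live cells.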

The nature of assay [15]: qHTS assay to identify small molecule antagonists of the thyroid receptor (TR) signaling pathway - cell viability counter screen (AID 743064). Also: nearly all actives have a fitted effect of over 50% in size. Also: potency is read from the fitted curve at half-maximal effect. A digest of the protocol:
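Rat GH3 pituitary tumor cells stably expressing two TR response elements driving luciferase were plated, rested 4 h, then dosed with library compounds and T3 (1 nM final). After 23.5 h at 37 °C, CellTiter-Fluor was added for 30 min and fluorescence recorded.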

The target in assay [16] is Glucocorticoid receptor (Homo sapiens) (UniProt P04150). The experiment in a line: qHTS assay to identify small molecule agonists of the glucocorticoid receptor (GR) signaling pathway (AID 720691; active = well fitted activation curve with a large enough effect in the signal ratio in the repeat runs, not every such curve was filed as active; the % refers to the signal ratio). A digest of the protocol: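 Agonist-mode qHTS in HeLa cells stably expressing a glucocorticoid-response-element beta-lactamase reporter. Fluorescence intensity read with FRET substrate (2 h, room temperature) after 18 h compound treatment at 37 C.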
Chain of Glucocorticoid receptor (Homo sapiens) (P04150 whole entry, looked up): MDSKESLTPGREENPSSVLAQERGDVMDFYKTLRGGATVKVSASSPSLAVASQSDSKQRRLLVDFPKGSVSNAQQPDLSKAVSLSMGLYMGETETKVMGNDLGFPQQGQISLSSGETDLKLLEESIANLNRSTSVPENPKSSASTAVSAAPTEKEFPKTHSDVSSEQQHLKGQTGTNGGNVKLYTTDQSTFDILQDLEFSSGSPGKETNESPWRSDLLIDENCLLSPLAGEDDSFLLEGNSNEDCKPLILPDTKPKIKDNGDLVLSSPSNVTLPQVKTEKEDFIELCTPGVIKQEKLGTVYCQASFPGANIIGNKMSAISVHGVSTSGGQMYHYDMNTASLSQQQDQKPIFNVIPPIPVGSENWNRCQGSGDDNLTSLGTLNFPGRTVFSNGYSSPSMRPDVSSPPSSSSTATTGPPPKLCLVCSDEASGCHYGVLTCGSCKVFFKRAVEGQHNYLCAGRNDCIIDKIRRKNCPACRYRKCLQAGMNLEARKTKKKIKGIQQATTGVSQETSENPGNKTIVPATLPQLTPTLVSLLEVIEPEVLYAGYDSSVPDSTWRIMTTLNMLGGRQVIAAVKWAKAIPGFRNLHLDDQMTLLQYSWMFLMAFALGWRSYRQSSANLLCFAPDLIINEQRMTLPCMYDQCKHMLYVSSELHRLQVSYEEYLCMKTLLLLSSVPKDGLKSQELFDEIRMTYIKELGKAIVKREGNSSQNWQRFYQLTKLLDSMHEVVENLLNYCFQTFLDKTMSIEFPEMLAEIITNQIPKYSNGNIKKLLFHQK

Assay [17] shares this target. The experiment in a line: qHTS assay to identify small molecule antagonists of the glucocorticoid receptor (GR) signaling pathway (AID 720692; active = well fitted inhibition curve with a large enough effect in the signal ratio in the repeat runs, not every such curve was filed as active; the % refers to the signal ratio). A digest of the protocol:
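Inhibition of dexamethasone-driven (5 nM final) beta-lactamase expression was measured in GRE-reporter HeLa cells over 18 h at 37C. Fluorescence was read after 2 h with the B/G FRET substrate at room temperature.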

On to `O=NO`, for which the outcome in assay [1], in assay [2], in assay [3], in assay [4], in assay [5] and in assay [6] was inactive. Besides, the compound was called inactive in [7], in [8] and in assay [13]. Further, the Potency result in assay [9], in assay [10], in [11], in assay [12], in [14] and in assay [15] was “inactive” each time.
Regarding `NC(=O)NC1NC(=O)NC1=O` (configuration not stated), the result in assay [1], in [2], in assay [3], in assay [4], in assay [5] and in assay [6] was inactive. In addition, the call in assay [7], in assay [8], in assay [17] and in [13] was inactive. In addition, the Potency result in [16], in assay [9], in assay [10], in [11], in assay [12] and in assay [14] was “inactive” throughout. For the same compound, the Potency result in [15] is “inactive”.
On to `CCC1(c2ccccc2)C(=O)NCNC1=O`, for which the outcome in assay [1], in [2], in [3], in [4], in assay [5] and in assay [6] was inactive. For the same compound, the compound was classed as inactive in [7], in assay [8], in assay [17] and in assay [13]. The Potency result in [16], in assay [9], in assay [14] and in [15] was “inactive” throughout.
`O=C(O)c1[nH]n(-c2ccc(S(=O)(=O)O)cc2)c(=O)c1N=Nc1ccc(S(=O)(=O)O)cc1`: the compound was classed as inactive in assay [1], in [2], in assay [3], in [4], in assay [5] and in [6]. The call in assay [7], in [8] and in assay [13] was inactive. Further, the Potency result in assay [9], in [10], in assay [11] and in [12] was “inactive” in each case. Besides, the Potency is 15 µM (active) and 61.3 µM (active) and 57.1 µM (active) in assay [14]; 54.6 µM (active) and 50.9 µM (active) in assay [15].
`CC(=O)NS(=O)(=O)c1ccc(N)cc1`: the result in assay [1], in assay [2], in [3], in [4], in assay [5] and in assay [6] was inactive. Moreover, the outcome in [7], in assay [8], in assay [17] and in [13] was inactive. Besides, the Potency result in [16], in [9], in assay [10], in assay [11], in assay [12] and in assay [14] was “inactive” throughout. Besides, the Potency result in assay [15] was “inactive”.
`Cc1ccc(S(=O)(=O)NC(=O)NN2CCCCCC2)cc1`: the call in [1], in [2], in [3], in assay [4], in assay [5] and in assay [6] was inactive. For the same compound, the compound was classed as inactive in assay [7], in [8], in [17] and in assay [13]. Further, the Potency result in assay [16], in [9], in assay [10], in [12], in [14] and in [15] was “inactive” throughout. Moreover, the Potency result in assay [11] was “inactive and 68.6 µM (active)”.
With `Cc1noc(NS(=O)(=O)c2ccc(N)cc2)c1C`, the compound was called inactive in [1], in [2], in [3], in assay [4], in assay [5] and in assay [6]. The outcome in assay [7], in assay [8] and in assay [13] was inactive. In addition, the Potency entry in assay [9], in [10], in [11], in assay [12], in [14] and in assay [15] was “inactive” in each case.
As to `CC(O)CO` (configuration not stated), the compound was classed as inactive in assay [1], in [2], in [3], in [4], in assay [5] and in [6]. For the same compound, the result in assay [7], in assay [8], in [17] and in assay [13] was inactive. In addition, the Potency entry in assay [16], in assay [9], in [10], in assay [11], in assay [14] and in [15] was “inactive” throughout. Also, the Potency entry in assay [12] was “inactive and 61.1 µM (active)”.
